Active and inactive are the calls of the source. How the source made its calls: active means hit-call score of the fitted dose curve at least 0.9, where 1 is the maximum; inactive means score below 0.9.

Broadly, the AC50 is the concentration at which the activity in the assay is half-maximal.

In the test the target is human Receptor-type tyrosine-protein phosphatase F (PTPRF/LAR), PTPRF (gene 5792) (UniProt P10586). As to the kind of experiment: ERF_TW_ENZ_hPTPRF: Eurofins (ERF) Enzymatic LeadHunter Assay for human Receptor-type tyrosine-protein phosphatase F (PTPRF/LAR). On the procedure: ERF_TW_ENZ_hPTPRF is a biochemical, single-readout assay that uses extracted gene-proteins in a cell-free assay. Measurements were taken 1 hour after chemical dosing in a 96-well plate. See LAR Human Phosphatase Enzymatic Assay, Panlabs.ERF_TW_ENZ_hPTPRF is an assay component calculated from the ERF_TW_ENZ_hPTPRF assay. It is designed to measure enzyme activity using a type of enzyme reporter as detected by fluorescence intensity with spectrophotometry technology.Data from the assay component ERF_TW_ENZ_hPTPRF was analyzed at the assay endpoint, ERF_TW_ENZ_hPTPRF, in the positive analysis fitting direction relative to DMSO as the negative control and baseline of activity. Using a type of enzyme reporter, loss-of-signal activity can be used to understand changes in enzymatic activity as they relate to gene PTPRF. To generalize the intended target to other relatable targets, this assay endpoint is annotated to the phosphatase intended target family, where the subfamily is receptorasA tyrosine phosphatase.
Chain of human Receptor-type tyrosine-protein phosphatase F (PTPRF/LAR), PTPRF (gene 5792) (P10586 whole entry, looked up): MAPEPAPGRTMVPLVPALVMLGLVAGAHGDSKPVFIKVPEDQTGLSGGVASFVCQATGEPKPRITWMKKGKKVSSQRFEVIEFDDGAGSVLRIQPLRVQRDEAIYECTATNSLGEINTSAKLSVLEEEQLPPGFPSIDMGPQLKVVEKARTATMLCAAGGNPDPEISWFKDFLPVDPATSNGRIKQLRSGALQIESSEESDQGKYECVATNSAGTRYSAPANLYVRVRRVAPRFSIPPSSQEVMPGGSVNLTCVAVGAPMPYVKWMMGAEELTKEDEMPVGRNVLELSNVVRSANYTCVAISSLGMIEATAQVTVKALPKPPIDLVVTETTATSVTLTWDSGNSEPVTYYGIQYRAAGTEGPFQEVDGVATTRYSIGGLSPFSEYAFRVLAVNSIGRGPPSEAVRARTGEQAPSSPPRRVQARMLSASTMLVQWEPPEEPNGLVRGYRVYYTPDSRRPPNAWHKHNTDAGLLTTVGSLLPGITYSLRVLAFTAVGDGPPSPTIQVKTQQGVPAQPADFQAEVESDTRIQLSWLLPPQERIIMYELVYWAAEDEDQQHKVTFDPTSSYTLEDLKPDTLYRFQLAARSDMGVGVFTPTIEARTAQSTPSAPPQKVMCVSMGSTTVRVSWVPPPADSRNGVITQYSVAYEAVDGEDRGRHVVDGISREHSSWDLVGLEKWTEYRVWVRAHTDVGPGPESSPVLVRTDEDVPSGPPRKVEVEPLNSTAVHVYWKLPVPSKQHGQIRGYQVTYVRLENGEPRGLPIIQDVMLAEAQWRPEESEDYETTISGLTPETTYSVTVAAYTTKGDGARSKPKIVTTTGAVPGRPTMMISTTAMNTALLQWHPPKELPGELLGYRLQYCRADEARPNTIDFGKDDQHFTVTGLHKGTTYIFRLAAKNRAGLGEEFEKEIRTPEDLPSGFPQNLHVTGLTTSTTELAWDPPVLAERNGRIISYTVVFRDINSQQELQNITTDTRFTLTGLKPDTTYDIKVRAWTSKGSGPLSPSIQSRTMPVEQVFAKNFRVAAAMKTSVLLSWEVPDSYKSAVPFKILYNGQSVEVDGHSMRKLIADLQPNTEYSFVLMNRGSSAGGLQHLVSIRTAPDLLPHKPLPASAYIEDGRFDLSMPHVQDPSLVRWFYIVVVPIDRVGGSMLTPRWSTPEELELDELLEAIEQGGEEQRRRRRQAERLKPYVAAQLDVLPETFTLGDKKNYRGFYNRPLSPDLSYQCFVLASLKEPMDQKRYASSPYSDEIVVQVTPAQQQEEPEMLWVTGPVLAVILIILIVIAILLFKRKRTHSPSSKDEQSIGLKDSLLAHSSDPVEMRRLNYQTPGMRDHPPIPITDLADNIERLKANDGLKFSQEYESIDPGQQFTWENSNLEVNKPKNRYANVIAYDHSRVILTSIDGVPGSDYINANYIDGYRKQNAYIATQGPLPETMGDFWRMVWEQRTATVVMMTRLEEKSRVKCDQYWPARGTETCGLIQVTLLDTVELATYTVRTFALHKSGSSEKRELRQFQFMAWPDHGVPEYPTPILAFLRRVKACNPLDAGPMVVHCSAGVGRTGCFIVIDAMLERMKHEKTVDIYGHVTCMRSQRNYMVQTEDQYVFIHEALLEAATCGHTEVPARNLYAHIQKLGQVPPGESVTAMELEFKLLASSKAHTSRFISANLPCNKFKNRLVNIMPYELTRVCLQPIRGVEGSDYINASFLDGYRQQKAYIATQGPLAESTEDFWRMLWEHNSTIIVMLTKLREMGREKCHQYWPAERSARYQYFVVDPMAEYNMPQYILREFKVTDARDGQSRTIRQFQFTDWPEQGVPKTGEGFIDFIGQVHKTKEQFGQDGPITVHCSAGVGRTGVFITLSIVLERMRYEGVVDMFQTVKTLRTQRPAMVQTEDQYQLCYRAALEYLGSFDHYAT
Human recombinant protein phosphatase LAR expressed in E. coli is used. Test compound and/or vehicle is preincubated with 0.48 ng/ml enzymedouble dagger for 15 minutes at 37C in modified HEPES buffer pH 7.2. The reaction is initiated by addition of 10 uM DiFMUP for 60 minutes. Determination of the amount of DiFMU formed is read spectrofluorimetrically at 358 nm/450 nm. […]
In the case of `O=C(/C=C/c1ccc(O)cc1)CC(=O)/C=C/c1ccc(O)cc1`, the concentration at half-maximal activity (AC50) was 5 µM (active).

The values above are taken from PubChem BioAssay AID2284127 (EPA ToxCast).
